Reference: ChEMBL document CHEMBL3433997, “St. Jude Leishmania screening dataset” (2016)

These compounds were tested against Glucose transporter (Leishmania mexicana) (UniProt O61059) (assay: ST_JUDE_LEISH: Cytotoxicity at 2uM final concentration against transgenic Leishmania Mexicana promastigotes LmGT2 that are glucose transport deficient and complemented with the L. Mexicana glucose transporter 2. Activity is measured by DNA content using SYBR green in vitro).
Type: functional

SMILES	inhibition [%]
O=C(Cc1ccccc1)NC1(c2ccccc2)CCN(CCc2c[nH]c3ccc(F)cc23)CC1	-0.69
Cc1ccc2c(NC(=O)Nc3ccc(N(C)C)cc3)cc(C)nc2c1	6.28
O=C(Nc1cccc(CN2CCCN(Cc3ncc[nH]3)CC2)c1)c1ccc(-c2ccccc2)cc1	2.54
Cc1cc(O)c(-c2cc(C(=O)Nc3cccnc3)[nH]n2)cc1C	4.37
O=C(Nc1ccc(OC2CCN(Cc3ccc(F)cc3)C2)c(Cl)c1)c1ccccc1 (stereo not given)	4.94
CCOc1ccc(N2CCN(CCCCNC(=O)c3ccc(NC(=O)c4ccc(Cl)cc4)cc3)CC2)c(OCC)c1	2.35
COc1cc(C)nc2ccc(NC(=O)Nc3ccccc3[N+](=O)[O-])cc12	1.8
CC(C)(C)c1ccccc1OCCCON1C(=N)N=C(N)NC1(C)C	37.1
Clc1cccc(Nc2ccc3c(N4CCCCC4)ncnc3n2)c1	4.28
O=C(Nc1ccc(Cl)cc1)c1ccc(S(=O)(=O)NCC2CCN(CC3CCCCC3)CC2)cc1	1.4
N#Cc1ccc(N(CCOC(=O)c2ccc(Br)s2)Cc2ccccc2C(F)(F)F)cc1C(F)(F)F	3.28
N#Cc1ccc(-c2cnc3ccc(NCCc4cccnc4)nn23)cc1	0.25
O=C(/C=C/c1ccc(Cl)c(Cl)c1)NCCCCCN1CCCN(C(=S)Nc2ccc(Cl)cc2)CC1	1.57
CCCCCOc1ccc(C(=NC)N(CCCCC)CCCCC)c2ccccc12	7.32
Cn1nc(-c2ccccc2F)c2cc(C(=O)NC3CCN(Cc4ccccc4)CC3)sc21	-1.7
CC(CCON1C(N)=NC(N)=NC1(C)C)c1ccc(Cl)cc1 (stereo not given)	21
Clc1ccccc1CCNCC1CCN(CC2CCCCC2)CC1	1.76
Oc1ccccc1CN1CCN(C(c2ccccc2)c2ccccc2)CC1	-0.06
CC(CN1CCN(C)CC1)C(=O)Nc1ccc(-c2cccc(-c3nc4cc(C(F)(F)F)ccc4[nH]3)c2)cc1 (stereo not given)	-2.84
O=C(/C=C/c1ccc(C(F)(F)F)cc1)NCCCCCN1CCCN(C(=O)Nc2ccc(Cl)cc2)CC1	1.84

SMILES	inhibition [%]
O=C(C=Cc1cn(-c2ccccc2)nc1-c1cccs1)N1CCN(c2ccncc2)CC1	-3.76
COc1ccc(NC(=O)[C@H](Cc2ccccc2)Nc2cc(C)nc(NCCc3ccccn3)n2)cc1	-0.86
O=C(Nc1cccc(-c2cccc(-c3nc4cc(C(F)(F)F)ccc4[nH]3)c2)c1)c1cccnc1Cl	-2.92
CCCCCN1CCCC1CNS(=O)(=O)c1ccc(C(=O)Nc2cccc(C(F)(F)F)c2)cc1 (stereo not given)	0.19
CCOC(=O)/C(=N\OC(C)(C)C(=O)NCc1ccc(O)c(O)c1)c1csc(NC(c2ccccc2)(c2ccccc2)c2ccccc2)n1	-1.17
NC(=O)Nc1ccc2c(Nc3ccc(OCc4ccccc4)cc3)ncnc2c1	-2.05
NCc1cccc(-c2ccccc2CNC2CCN(Cc3ccccc3)CC2)c1	6.92
O=C(NCC1CCC(CNCCCc2ccccc2)CC1)Nc1ccc(Cl)c(Cl)c1 (stereo not given)	0.92
O=C(Cc1cccnc1)Nc1cccc(-c2cccc(-c3nc4cc(C(F)(F)F)ccc4[nH]3)c2)c1	1.35
COc1ccc(NC(=O)c2ccc(-c3cccc(OCc4ccccc4)c3)cc2)cc1N1CCN(C)CC1	-0.95
COCCNCc1cccc(C#Cc2cc3ncnc(Nc4ccc(OCc5cccc(F)c5)c(Cl)c4)c3s2)n1	3.62
CCCNC[C@@H](O)[C@H](Cc1ccccc1)NC(=O)c1cc(NCC)cc(N2CCCCS2(=O)=O)c1	2.85
Cc1c(S(=O)(=O)Nc2cccc(CCN3CCCCC3CCN3CCCC3)c2)sc2ccc(Cl)cc12 (stereo not given)	-0.62
COc1cccc(C(=O)NCc2nnc(S)n2-c2ccc(Cl)c(Cl)c2)c1	-0.3
CC(=O)Nc1ccc(Nc2ncc([N+](=O)[O-])c(Nc3ccccc3C(N)=O)n2)cc1	1.93
CCC(C(=O)Nc1cc(=O)[nH]c2nc(-c3ccco3)nn12)c1ccccc1 (stereo not given)	1.71
CCC(CO)NCC(O)Cn1c2ccc(Cl)cc2c2cc(Cl)ccc21 (stereo not given)	2.18
COC(=O)c1cccc(NC(=O)NC2CCN(c3ccnc(Nc4ccc(F)cc4)n3)C2)c1 (stereo not given)	-0.55
NC(=O)c1cccc(C(=O)Nc2cccc(-c3ccc(-c4nc5ccccc5[nH]4)s3)c2)c1	0.12
Nc1ccnc(N2CCC(CCOc3cc(C(F)(F)F)nc4c(C(F)(F)F)cccc34)CC2)c1	10.2
